Hits are enriched below; roughly 3% of the tested compounds scored in any of these assays.
Chronic BCR inh: inhibitors of chronic active B-cell receptor signaling | Potency, µM (top dose mostly 46.1 µM), for the others: at the top dose activity change, negative = inhibition, hits mostly inhibitors | ABC-DLBCL IkBa-CBG/CBR reporter, luminescence ratio, 4 h | 340,000 tested, 0.05% active; active = well fitted inhibition curve with a large enough effect in the signal ratio, with a control signal flat, not every such curve was filed as active; inconclusive = small, poorly fitted or top-dose-only effect, or effect the other way, or a change in a side signal; the % refers to the signal ratio;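 note: potency is the fitted concentration of half-maximal effect; plate controls were basal doxycycline-induced cells for no effect and cells given 10 µM MG132 for full effect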
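TMD8 human ABC-DLBCL cells with doxycycline-inducible IκBα–green luciferase fusion and unfused red luciferase, in 0.5% FBS medium; compounds up to 46 uM, 4 h at 37C. Green/red luminescence ratio, filter-overlap corrected, fitted to concentration-response curves.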
KCNH2 3.1 block: inhibitors of human KCNH2 3.1 potassium channel isoform | U2OS KCNH2 3.1, thallium flux FluxOr; active compounds read low | activity change, % (tested at about 1.8 µM) | 340,000 tested, 0.95% active | AID 720553;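 active = maximum activity change below -70%; inconclusive = maximum activity change from -70% to -50%; inactive = maximum activity change above -50%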;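 note: thallium influx rate constant from kinetic fluorescence after stimulation buffer; % is set by controls: 0 for no effect and ±100 for the full control effect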
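Measured as rate of thallium-driven FluxOr signal in transduced U2OS cells carrying the 3.1 channel, read kinetically for 2 min upon stimulation; values are rate constants scaled to DMSO control wells.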
ClpP mod: qHTS Assay for Activators of ClpP. ATP-dependent Clp protease proteolytic subunit (Bacillus subtilis (strain 168)), P80244. purified B. subtilis ClpP, FRET peptide cleavage, 20 min. Potency, µM (doses to about 57.5 µM), inactives show at the highest dose activity change, negative = active. 340,000 tested, 1.9% active. AID 651965, 2013; active = well fitted falling curve with a large enough effect; inconclusive = small, poorly fitted or top-dose-only effect; inactive = no such curve, though single readings can be large or run the other way; note: potency is the fitted concentration of half-maximal effect; the source files actives as falling curves though it sought activators and does not explain the sign; nearly all actives have a fitted effect of over 65% in size
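Purified B. subtilis ClpP, 10 microg/mL final in Tris/HCl pH8 with KCl, BSA, glycerol and Tween-20, cleaved an Abz/nitrotyrosine-quenched decapeptide. Fluorescence (ex 320, em 430) was read at 0 and 20 min at room temperature. Delta was normalized to 5.8 microM ADEP and DMSO/no-enzyme controls.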
12-LOX inh: inhibitors of human 12S-lipoxygenase ALOX12; P18054; purified 12hLO, xylenol orange hydroperoxide absorbance; Potency, µM (titrated, usually from 108 µM), without a hit: at the top dose activity change, negative = inhibition, actives largely listed as inhibitors; 580,000 tested, 1.1% active; AID 1671190; active = well fitted inhibition curve with a large enough effect; inconclusive = small, poorly fitted or top-dose-only effect, or another doubt; inactive = no such curve, though single readings can be large or run the other way; note: potency is the fitted concentration of half-maximal effect; % is set by controls: 0 for no effect and ±100 for the full control effect
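Purified human 12hLO (150 nM final) in 25 mM Hepes, 0.01% Triton X-100, pH 7.0 was preincubated 15 min at room temperature with compound. Then 40 uM arachidonic acid was added, 30 min. Hydroperoxide was read by Fe-XO absorbance ratio 573/405 nm.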
KCNH2 WT inh: inhibitors of human wildtype KCNH2 potassium channel | AID 720551 | Q12809 | activity change, % at 1.84 µM | 340,000 tested, 0.37% active | U2OS, BacMam KCNH2, thallium flux FluxOr; active compounds read low;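 active = maximum activity change below -70%; inconclusive = maximum activity change between -70% and -50%; inactive = maximum activity change above -50%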; note: % is set by controls: 0 for no effect and ±100 for the full control effect
Target sequence (Q12809 whole entry, looked up): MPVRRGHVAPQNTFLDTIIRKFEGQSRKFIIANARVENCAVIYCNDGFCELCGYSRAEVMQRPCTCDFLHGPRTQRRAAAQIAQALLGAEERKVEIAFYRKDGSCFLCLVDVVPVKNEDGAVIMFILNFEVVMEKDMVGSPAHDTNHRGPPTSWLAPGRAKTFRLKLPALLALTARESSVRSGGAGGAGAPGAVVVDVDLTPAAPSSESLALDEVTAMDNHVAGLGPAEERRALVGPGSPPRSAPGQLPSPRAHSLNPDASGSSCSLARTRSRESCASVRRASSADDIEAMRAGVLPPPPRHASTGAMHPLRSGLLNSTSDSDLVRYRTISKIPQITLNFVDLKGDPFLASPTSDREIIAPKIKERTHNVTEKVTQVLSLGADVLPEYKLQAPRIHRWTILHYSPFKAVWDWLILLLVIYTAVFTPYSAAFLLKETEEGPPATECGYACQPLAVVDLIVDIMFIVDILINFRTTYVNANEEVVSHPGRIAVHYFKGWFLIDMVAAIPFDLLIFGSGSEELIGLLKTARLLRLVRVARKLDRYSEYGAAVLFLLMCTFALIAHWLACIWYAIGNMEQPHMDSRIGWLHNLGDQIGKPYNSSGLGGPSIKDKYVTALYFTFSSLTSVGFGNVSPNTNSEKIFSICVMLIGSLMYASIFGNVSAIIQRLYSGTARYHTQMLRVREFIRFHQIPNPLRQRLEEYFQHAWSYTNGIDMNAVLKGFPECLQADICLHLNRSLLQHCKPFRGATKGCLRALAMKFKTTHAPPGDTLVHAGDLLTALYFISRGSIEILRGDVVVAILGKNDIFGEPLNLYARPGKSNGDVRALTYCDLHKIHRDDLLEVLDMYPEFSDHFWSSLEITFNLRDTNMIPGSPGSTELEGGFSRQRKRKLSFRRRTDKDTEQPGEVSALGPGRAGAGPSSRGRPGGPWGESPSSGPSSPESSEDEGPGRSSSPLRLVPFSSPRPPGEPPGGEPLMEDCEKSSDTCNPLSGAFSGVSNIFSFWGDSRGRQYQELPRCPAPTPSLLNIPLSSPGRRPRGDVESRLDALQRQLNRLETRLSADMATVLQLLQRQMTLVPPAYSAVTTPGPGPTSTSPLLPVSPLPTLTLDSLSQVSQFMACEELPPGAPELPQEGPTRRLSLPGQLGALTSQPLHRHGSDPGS
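U2OS cells transduced with wild-type KCNH2 virus are loaded with FluxOr dye for 45 min, and thallium flux is measured in kinetic reads before and after stimulation buffer. Rate constants are normalized to DMSO controls.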
LDHA inh: inhibitors of human lactate dehydrogenase A; P00338; activity change, % (values are at about 110 or 230 µM); 480,000 tested, 0.15% active; AID 1347041; purified LDHA, NADH/diaphorase-resazurin fluorescence; active compounds read low; in the data active = activity change below about -30%; inconclusive = mostly about -25% to -30%;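 note: plate controls were DMSO wells for no effect and wells without enzyme for full effect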
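Human LDH5 at 2 nM final in Tris HCl pH 7.4 with 0.06 mM NADH and 0.2 mM pyruvate, reacted 5 minutes at room temperature. Remaining NADH coupled via diaphorase/resazurin; resorufin fluorescence read at 0 and 20 minutes, normalized to enzyme-free and DMSO wells.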
* marks the source's active call; other numbers are inactive results; i = inactive; ? = inconclusive; · = no result shown; ! = not confirmed by another sample; [ ] = remark or other dose.

SMILES	Chronic BCR inh	KCNH2 3.1 block	ClpP mod	12-LOX inh	KCNH2 WT inh	LDHA inh
O=C1c2ccccc2NC(c2ccncc2)N1c1ccccn1 (centres undefined)	0%	2	28µM*	-4%	3	-5
CCCC(=O)Nc1ccc2oc(=O)ccc2c1	-18%	6	25µM*	0%	-2	-10
CCc1ccc(CNC(=O)c2cc3cn(C4CCCC4)cc3s2)cc1	·	·	·	4.5µM*	·	·
Clc1ccc(-c2nc3ccccn3c2Nc2ccc3c(c2)OCCO3)s1	·	·	-21%	25µM*	·	6
COc1ccc(-n2sc3ccccc3c2=O)cc1	·	20	0%	?	-4	-18
CC(C)c1noc(-c2ccn3c(CNC(=O)Cc4ccccc4Cl)nnc3c2)n1	·	·	·	11%	·	·
O=C(Nc1ccc(N2CCOCC2)c(S(=O)(=O)Nc2ccc(Cl)cc2)c1)c1cnccn1	-7%	6	-2%	8.9µM*	-1	0
Oc1ccc(COC2CCCC2)c2cccnc12	7.3µM*	·	·	·	·	·
CC(=O)c1ccc(OCC(O)CN2CCCN(c3ccc(C(F)(F)F)cn3)CC2)cc1 (centres undefined)	·	·	·	?	·	-3
Cc1cccc(C)c1Nc1nnc(SCc2nc3ccccc3s2)s1	?	8	14µM*	3%	-18	-8
Cc1ccc(-n2c(C)cc(/C=N/NC(N)=S)c2C)cc1	-20%	-6	-5%	45µM*	1	-2
O=C(NCc1ccccc1)C(c1ccncc1)n1c(=O)c(-c2cc3ccccc3[nH]2)nc2ccccc21 (centres undefined)	·	·	-21%	?	·	-2
Cc1cccc(C)c1-n1nnnc1C(C1CC1)N1CCN(C/C=C/c2ccccc2)CC1 (centres undefined)	·	·	-4%	-25%	·	-9
CC(C)(C)c1noc(CN2CCN(c3cccc(F)c3C#N)CC2)n1	·	·	·	-8%	·	-12
CCc1noc(CN2CCC3(CC2)CN(CCc2ccccc2)C(=O)O3)n1	·	·	·	30%	·	·
COc1cc(C2Nc3ccccc3C(=O)N2c2ccccc2)ccc1O (centres undefined)	?	2	?	18%	-11	9
COc1ccc(CN(C(=O)CSc2nnc(-c3ccc(F)cc3)o2)c2ccc(F)cc2)cc1	-11%	0	-3%	-7%	17	0
CCOC(=O)Nc1nnc(/C=C/c2ccc(OC)cc2)s1	-17%	-7	13µM*	9%	-14	2
COCCn1c(-c2ccc(Cl)cc2)nc2c(c(=O)c3ccccc3n2C)c1=O	6%	·	·	18%	·	·
COC(=O)c1ccc(CN2CCC(n3nccc3NC(=O)C3CCCC3)CC2)cc1	1%	-7	1%	4%	40	-2
O=C(CCc1c[nH]c2ccccc12)OCC(=O)c1ccccc1	·	-5	-4%	2%	-12	-4
C#CCOC(=O)Nc1ccc(=O)n(Cc2c(Cl)cccc2Cl)c1	?	-2	28µM*	-16%	-4	0
CCN(CC(=O)NCc1ccc(F)cc1)Cc1nc2cc(Cl)ccc2c(=O)[nH]1	?	-6	7.1µM*	5%	3	-6
Cc1ccc(NC(=S)NCc2ccccc2)c(C)c1	?	0	0%	0%	-6	1
COc1ccc2[nH]c(=O)c(CN(Cc3cccs3)Cc3nnnn3C(C)(C)C)cc2c1	-4%	-1	32µM*	-16%	21	0
SMILES	Chronic BCR inh	KCNH2 3.1 block	ClpP mod	12-LOX inh	KCNH2 WT inh	LDHA inh
O=C(Nc1ccc(Cl)cc1)Nc1nnc(CSc2ccc(Cl)cc2)s1	?	0	·	-8%	i	-5
COc1ccc2[nH]c(=O)c(CN(CCO)C(=O)c3ccccc3F)cc2c1	-23%	-1	20µM*	14%	0	-5
NNc1nc2c(F)cc(F)cc2s1	?	-13	1%	40µM*	43	8
CCN(CC)CCNC(=O)c1ccc(CN)cc1	·	·	·	?	·	2
CCn1nc(C(=O)Nc2ccnn2C2CCN(C)CC2)c2ccccc2c1=O	·	·	·	-4%	·	7
CC(C)=C(C#N)c1nc2ccccc2[nH]1	·	·	·	4%	·	-5
Cc1ccc(NS(=O)(=O)c2ccc(-c3cnc(C4CC4)o3)cc2)cc1F	·	·	·	3.5µM*	·	11
Cc1nn(C)c2c1c(-c1ccccc1)cc(=O)n2Cc1ccccc1F	·	·	28µM*	-16%	·	3
COC(=O)Cc1c(C)c2ccc(OCC(=O)OCc3ccccc3)c(C)c2oc1=O	·	·	·	24%	·	12
Nc1cccc(-c2nc3ccc(N)cc3s2)c1	?	12	14µM*	0%	3	17
FC(F)(F)c1cc(-c2cccs2)nc2ncnn12	?	-7	·	5%	-11	-5
CC(=O)c1cccc(NC(=O)C2CCN(c3nc4ccccc4nc3OC(C)C)CC2)c1	·	·	·	-14%	·	5
O=C(NC(=S)Nc1ccc(N2CCCCC2)c(Cl)c1)c1ccc2c(c1)OCCO2	0%	7	0%	22µM*	9	1
CCCN1CCN(C(=O)Cn2cnc3ccc(S(=O)(=O)N4CCC(C)CC4)cc3c2=O)CC1	3%	-85*	·	?	-2	-3
COc1ccc(CCNC(=O)COC(=O)C23CC4CC(CC(Br)(C4)C2)C3)cc1	1%	-18	2%	-11%	-88*	2
COC(=O)CCC(=O)Nc1sc2c(c1C#N)CCCC2	?	0	28µM*	-27%	15	2
CCN1CCN(c2oc(/C=C/c3cccc(OC)c3)nc2C#N)CC1	·	·	·	-42%	·	0
O=C(Nc1ccccc1N1CCN(C(=O)c2ccc(Cl)cc2)CC1)c1ccc(Br)cc1	17%	-91*	-18%	-8%	-12	-2
O=c1c2c(n(Cc3cccnc3)n1-c1ccccc1)CN(Cc1ccc(O)cc1)CC2	·	·	·	11%[176 µM]	·	·
COCCNc1c2c(c(C#N)c3nc4ccccc4n13)CCCC2	?	-3	-1%	14%	2	1
Cc1cc2cc(CNC(=S)NCc3ccccc3)ccc2n1C	-1%	2	·	40µM*	-16	-2
C=CCNCC(=O)N1N=C(c2ccc3ccccc3c2)CC1c1ccc(OC)cc1 (centres undefined)	-17%	?	·	?	18	-11
FC(F)(F)c1cccc(C2=NOC3(CCN(Cc4ccsc4)C3)C2)c1 (centres undefined)	·	·	·	8%[6.33 µM]	·	·
CC1(C)CC(=O)C2=C(C1)N(CCN1CCOCC1)C1=C(C(=O)CC(C)(C)C1)C2c1cccc(F)c1	?	-2	28µM*	0%	4	1
COc1ccc(-n2c(CCc3ccccc3)n[nH]c2=S)cc1	5%	-2	-2%	?	3	-7
O=S(=O)(c1ccc(-c2cnc(C3CC3)o2)cc1)N1CCN(c2ccccc2F)CC1	·	·	28µM*	-2%	·	-5
CC[C@]12CCCN3CCc4c(n(c5ccccc45)C(=O)C1)[C@@H]32	-19%	?	0%	?	47	-2

Assay outcomes from PubChem.
